Inconclusive results are not listed. The source made the active and inactive calls. Unless noted, calls come from the whole dose curve.
Tests used:
[1] = Nuclear factor erythroid 2-related factor 2/antioxidant responsive element (Nrf2/ARE) small molecule agonists: qHTS cell viability counter screen in human keratinocytes (AID 1919968; active = well fitted curve in the direction sought with a large enough effect in the repeat runs; an effect the other way counts as inactive or inconclusive; note: nearly all actives have a fitted effect of over 55% in size; note: potency is the fitted concentration of half-maximal effect)
Outline: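 Measured as CellTiter-Fluor fluorescence, this readout tracks cytotoxicity in the same wells as the ARE-luciferase screen. HaCaT reporter cells (1,500/well) received compounds after a 5 h pre-incubation and were exposed for 23 h.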

[2] = biological target: Gonadotropin-releasing hormone receptor (Homo sapiens) (UniProt P30968); assay: Human gonadotropin-releasing hormone receptor (GnRHR) small molecule agonists, calcium flux assay in GnRHR-HEK293 cells (AID 1920063); note: nearly all actives have a fitted effect of over 35% in size
Sequence of Gonadotropin-releasing hormone receptor (Homo sapiens) (P30968 whole entry, looked up): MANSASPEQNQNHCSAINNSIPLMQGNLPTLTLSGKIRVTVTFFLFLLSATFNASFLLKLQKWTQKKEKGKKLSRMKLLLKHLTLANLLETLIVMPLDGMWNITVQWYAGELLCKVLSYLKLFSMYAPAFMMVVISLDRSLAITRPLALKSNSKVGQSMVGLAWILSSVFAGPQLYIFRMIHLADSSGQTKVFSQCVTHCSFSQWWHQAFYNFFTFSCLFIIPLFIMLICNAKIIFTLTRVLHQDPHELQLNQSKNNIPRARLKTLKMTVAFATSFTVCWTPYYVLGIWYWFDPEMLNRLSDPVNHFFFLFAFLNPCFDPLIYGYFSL
Outline: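 Fluorescence kinetics (480 nm excitation, 540 nm emission; 3 min, 1 s steps) report calcium mobilisation in human GnRHR-HEK293 cells in agonist mode. Dye incubation: 1 h, 37 C.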

[3] = biological target: KiSS-1 receptor (Homo sapiens) (UniProt Q969F8); assay: Human kisspeptin (KISS1R) small molecule agonists, calcium flux assay in KISS1R-HEK293 cells (AID 1920064; active = well fitted curve in the direction sought with a large enough effect in the repeat runs; an effect the other way counts as inactive or inconclusive)
Sequence of KiSS-1 receptor (Homo sapiens) (Q969F8 whole entry, looked up): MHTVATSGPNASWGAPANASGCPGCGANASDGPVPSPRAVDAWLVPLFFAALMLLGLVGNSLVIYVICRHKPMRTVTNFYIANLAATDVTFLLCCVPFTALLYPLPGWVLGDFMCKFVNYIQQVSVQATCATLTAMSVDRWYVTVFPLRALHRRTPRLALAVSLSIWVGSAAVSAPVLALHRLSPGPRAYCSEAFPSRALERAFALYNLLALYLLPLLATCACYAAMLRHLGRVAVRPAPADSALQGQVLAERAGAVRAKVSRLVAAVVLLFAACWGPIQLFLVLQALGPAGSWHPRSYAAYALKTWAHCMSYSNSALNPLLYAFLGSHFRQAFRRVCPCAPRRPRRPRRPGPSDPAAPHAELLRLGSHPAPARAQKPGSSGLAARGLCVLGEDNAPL
Outline: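 Measures KISS1R agonism through calcium-sensitive dye fluorescence in stably transfected HEK293 cells, read for 3 min after pin-tool compound delivery; 15-point titrations in triplicate.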

[4] = G protein-coupled receptor (GPCR) small molecule agonists, calcium flux assay: HEK293 wild type cell line counter screen (AID 1920065)
Outline: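 Readout: fluorescence at 480 nm excitation/540 nm emission, sampled at 1 s intervals for 3 min. Cells had been cultured 18 h, then dye-loaded 1 h at 37 C before compound or ATP addition.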

[5] = p53 small molecule agonists, cell-based qHTS assay with human liver microsomes: qHTS cell viability counter screen (AID 1963579); note: nearly all actives have a fitted effect of over 45% in size
Outline: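 p53RE-bla cells (4,000/well) were pre-incubated 5 h at 37 C, then given compounds in DMSO plus human liver microsomes (0.5 mg/mL final) and NADPH (0.5 mg/mL final) for 16 h at 37 C. Viability was read by CellTiter-Glo luminescence.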

[6] = p53 small molecule agonists, cell-based qHTS assay with rat liver microsomes: qHTS cell viability counter screen (AID 1963580); note: nearly all actives have a fitted effect of over 45% in size
Outline: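 p53RE-bla HCT-116 cells were exposed 16 h at 37 C to compounds with rat liver microsomes (0.5 mg/mL) and NADPH (0.5 mg/mL). Viability was measured in the same wells as ATP content by CellTiter-Glo luminescence.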

[7] = p53 small molecule agonists, cell-based qHTS assay: qHTS cell viability counter screen (AID 1963581); note: nearly all actives have a fitted effect of over 45% in size; note: potency is the fitted concentration of half-maximal effect
Outline: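 In the same plates used for the p53 bla reporter, HCT-116 cells given compounds for 16 h at 37 C received CellTiter-Glo; luminescence was recorded 30 min later at room temperature.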

[8] = biological target: 5-hydroxytryptamine receptor 2A (Homo sapiens) (UniProt P28223); assay: 5-hydroxytryptamine receptor 2A (HTR2A) small molecule antagonists, cell-based qHTS assay (AID 1963586); note: nearly all actives have a fitted effect of over 45% in size
Sequence of 5-hydroxytryptamine receptor 2A (Homo sapiens) (P28223 whole entry, looked up): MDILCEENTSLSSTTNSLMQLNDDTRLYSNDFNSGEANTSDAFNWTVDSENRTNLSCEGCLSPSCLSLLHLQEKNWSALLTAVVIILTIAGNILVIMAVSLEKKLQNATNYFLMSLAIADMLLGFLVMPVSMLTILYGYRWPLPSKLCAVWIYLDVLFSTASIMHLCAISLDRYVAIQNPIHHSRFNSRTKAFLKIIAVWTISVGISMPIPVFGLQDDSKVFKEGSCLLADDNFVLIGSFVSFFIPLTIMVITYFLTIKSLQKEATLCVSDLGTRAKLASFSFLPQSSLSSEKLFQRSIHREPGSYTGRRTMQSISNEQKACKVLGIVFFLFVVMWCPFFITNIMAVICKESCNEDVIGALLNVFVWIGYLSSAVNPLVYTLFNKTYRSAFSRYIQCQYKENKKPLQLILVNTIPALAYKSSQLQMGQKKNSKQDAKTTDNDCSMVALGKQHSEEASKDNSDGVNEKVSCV
Outline: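 Antagonist-mode intracellular calcium assay: DOI (4 nM) added after 5 min compound pre-incubation at room temperature to dye-loaded HTR2A-CHO cells. Fluorescence followed for 3 min, sampled every second.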

[9] = biological target: 5-hydroxytryptamine receptor 2A (Homo sapiens) (UniProt P28223); assay: 5-hydroxytryptamine receptor 2A (HTR2A) small molecule agonists, cell-based qHTS assay (AID 1963587); note: nearly all actives have a fitted effect of over 30% in size
Outline: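 CHO cells stably expressing human HTR2A, plated 18 h, loaded with calcium dye 1 h at 37 C. Agonist mode: compounds added and intracellular calcium fluorescence recorded kinetically for 2 min at 1 sec intervals.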

[10] = biological target: Muscarinic acetylcholine receptor M1 (Homo sapiens) (UniProt P11229); assay: Cholinergic receptor muscarinic 1 (CHRM1) small molecule agonists, cell-based qHTS assay (AID 1963589); note: nearly all actives have a fitted effect of over 35% in size
Sequence of Muscarinic acetylcholine receptor M1 (Homo sapiens) (P11229 whole entry, looked up): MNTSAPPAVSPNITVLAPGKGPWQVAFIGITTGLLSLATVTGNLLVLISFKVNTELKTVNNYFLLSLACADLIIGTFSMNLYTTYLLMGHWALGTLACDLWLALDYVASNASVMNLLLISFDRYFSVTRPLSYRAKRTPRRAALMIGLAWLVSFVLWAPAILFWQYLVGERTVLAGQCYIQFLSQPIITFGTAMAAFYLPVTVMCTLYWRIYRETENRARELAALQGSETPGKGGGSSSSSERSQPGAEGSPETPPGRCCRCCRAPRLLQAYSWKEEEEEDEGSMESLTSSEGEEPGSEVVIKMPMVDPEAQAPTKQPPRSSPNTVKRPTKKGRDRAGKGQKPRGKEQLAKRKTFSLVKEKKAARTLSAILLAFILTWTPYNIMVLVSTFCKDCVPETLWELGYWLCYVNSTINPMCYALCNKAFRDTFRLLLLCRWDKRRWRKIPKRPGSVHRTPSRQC
Outline: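 Each compound was tested at 15 concentrations across three independent runs on dye-loaded CHO cells stably expressing human CHRM1, reading intracellular calcium fluorescence kinetically at 1 sec intervals.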

[11] = cAMP Responsive Elements (CRE) small molecule agonists, cell-based qHTS assay (AID 1963590)
Outline: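 Cell line: CRE-bla HEK 293T; medium DMEM/10% dialyzed FBS/0.1 mM NEAA/1 mM pyruvate/25 mM HEPES; 3 h compound exposure; beta-lactamase FRET readout after 2 h substrate loading at RT.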

[12] = cAMP Responsive Elements (CRE) small molecule antagonists, cell-based qHTS assay (AID 1963591; active = well fitted inhibition curve with a large enough effect in the signal ratio in the repeat runs, not every such curve was filed as active; the % refers to the signal ratio)
Outline: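 Inhibition of NKH477-driven (0.25 uM final) CRE-beta-lactamase signal in HEK293T cells, 3 h compound exposure at 37 °C, detected by FRET substrate fluorescence.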

[13] = biological target: Beta-2 adrenergic receptor (Homo sapiens) (UniProt P07550); assay: Adrenergic beta2 receptor (ADRB2) small molecule antagonists, cell-based qHTS assay (AID 1963592); note: series mostly up to about 92 µM; nearly all actives have a fitted effect of over 50% in size
Sequence of Beta-2 adrenergic receptor (Homo sapiens) (P07550 whole entry, looked up): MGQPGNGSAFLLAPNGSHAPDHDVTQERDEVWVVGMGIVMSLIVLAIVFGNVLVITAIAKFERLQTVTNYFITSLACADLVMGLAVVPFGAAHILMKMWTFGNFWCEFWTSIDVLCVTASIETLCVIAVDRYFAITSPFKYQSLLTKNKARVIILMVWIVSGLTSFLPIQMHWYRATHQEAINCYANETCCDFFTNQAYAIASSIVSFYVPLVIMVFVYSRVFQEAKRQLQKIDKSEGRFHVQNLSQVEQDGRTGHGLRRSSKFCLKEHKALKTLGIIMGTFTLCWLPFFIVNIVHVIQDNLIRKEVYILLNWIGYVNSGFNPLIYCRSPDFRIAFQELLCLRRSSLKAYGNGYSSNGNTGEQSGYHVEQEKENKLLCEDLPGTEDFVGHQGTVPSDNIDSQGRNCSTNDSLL
Outline: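 Cells (CHO, stable ADRB2 overexpression) incubated 18-20hr at 37C; compounds added from DMSO; agonist mix (1nM isoproterenol, 100uM IBMX, 25uM Ro-20-1724) added; 0.5hr RT; d2-cAMP and anti-cAMP-cryptate added; 1hr RT; 665/615 nm read.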

[14] = biological target: Beta-2 adrenergic receptor (Homo sapiens) (UniProt P07550); assay: Adrenergic beta2 receptor (ADRB2) small molecule agonists, cell-based qHTS assay (AID 1963593);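 note: CHO cells stably overexpressing human ADRB2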
Outline: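 CHO cells stably over-expressing ADRB2 were plated overnight at 37C, then dosed with compounds plus a stimulation mix containing 100uM IBMX and 25uM Ro-20-1724 for 0.5hr at room temperature. cAMP was measured by HTRF competition, 1hr.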

[15] = biological target: D(2) dopamine receptor (Homo sapiens) (UniProt P14416); assay: Dopamine D2 receptor (DRD2) small molecule agonists, cell-based qHTS assay (AID 1963594); note: nearly all actives have a fitted effect of over 35% in size
Sequence of D(2) dopamine receptor (Homo sapiens) (P14416 whole entry, looked up): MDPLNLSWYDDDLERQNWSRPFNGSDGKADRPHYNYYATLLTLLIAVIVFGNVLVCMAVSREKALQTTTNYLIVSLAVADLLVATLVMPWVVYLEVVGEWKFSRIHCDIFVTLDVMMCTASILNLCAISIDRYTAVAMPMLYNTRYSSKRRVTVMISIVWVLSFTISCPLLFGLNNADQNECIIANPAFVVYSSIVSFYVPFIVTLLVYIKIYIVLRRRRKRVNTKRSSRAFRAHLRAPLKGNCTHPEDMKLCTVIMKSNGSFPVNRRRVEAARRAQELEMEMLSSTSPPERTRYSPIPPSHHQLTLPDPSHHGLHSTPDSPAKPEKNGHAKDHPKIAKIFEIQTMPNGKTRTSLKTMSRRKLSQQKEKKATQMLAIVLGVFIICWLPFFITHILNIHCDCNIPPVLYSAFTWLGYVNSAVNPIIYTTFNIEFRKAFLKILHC
Outline: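 HEK293 cells stably expressing human DRD2, pre-treated with PDE inhibitor Ro20-1724 (0.1 mM final) and compound 10 min at room temperature, then stimulated with NKH477 (200nM […]) for 30 min. cAMP read by HTRF (665/620 nm).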

[16] = biological target: D(2) dopamine receptor (Homo sapiens) (UniProt P14416); assay: Dopamine D2 receptor (DRD2) small molecule antagonists, cell-based qHTS assay (AID 1963595; active = well fitted inhibition curve with a large enough effect in the signal ratio in the repeat runs, with a control signal flat; the % refers to the signal ratio; note: potency is the fitted concentration of half-maximal effect)
Outline: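 Readout: HTRF cAMP, cAMP-d2 competing with cellular cAMP for anti-cAMP cryptate, read after 1 h. Cells: DRD2-HEK293. Conditions: 0.1 mM Ro20-1724, 12 nM quinpirole, 200 nM NKH477, 30 min RT.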

[17] = biological target: Muscarinic acetylcholine receptor M1 (Homo sapiens) (UniProt P11229); assay: Cholinergic receptor muscarinic 1 (CHRM1) small molecule antagonists, cell-based qHTS assay (AID 1963588); note: nearly all actives have a fitted effect of over 40% in size; note: potency is the fitted concentration of half-maximal effect
Outline: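 CHRM1-CHO calcium-flux assay, antagonist mode. Cells were seeded 18 h, dye-loaded 1 h at 37 C and given compound for 5 min at RT, then acetylcholine was added at 50nM. FDSS fluorescence was read 3 min; 15 concentrations, three runs.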

[18] = p53 small molecule agonists, cell-based qHTS assay (AID 1963582; active = well fitted activation curve with a large enough effect in the signal ratio in the repeat runs, not every such curve was filed as active; the % refers to the signal ratio)
Outline: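 Compounds are pin-transferred in DMSO onto p53RE-bla cells and incubated 16 h at 37 C. The B/G FRET beta-lactamase substrate is then applied for 2 h at RT and fluorescence recorded.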
% is set by controls: 0 for no effect and ±100 for the full control effect.

c1ccc(-c2ccc(-c3ccccc3)cc2)cc1
inactive: activity change, negative = cytotoxicity [1] 1.35% [at 19 µM] | activity change [2] 1.83% [at 11.8 µM, active compounds read high] | activation [3] 1.85% [at 15.8 µM] | activation [4] 0.1% [at 11.8 µM] | activity change, negative = cytotoxicity [5] 5.03% [at 13.5 µM] | activity change, negative = cytotoxicity [6] -3.67% [at 13.5 µM] | activity change, negative = cytotoxicity [7] -12.2% [at 13.5 µM] | activity, negative = inhibition [8] -2.25% [at 12.7 µM] | activation [9] 13.6% [at 15.9 µM] | activation [10] 0.405% [at 15.8 µM] | activation [11] -0.166% [at 19 µM] | activity change, negative = inhibition [12] -3.34% [at 18.9 µM] | activity change, negative = inhibition [13] 0.791% [at 19 µM] | activation [14] 7.35% [at 19 µM] | activation [15] 2.85% [at 19 µM] | activity change, negative = inhibition [16] 0.516% [at 18.9 µM]

CCOC(=O)c1ccc(N(C)C)cc1
inactive: Potency [1] | Potency [2] | Potency [3] | Potency [4] | Potency [5] | Potency [7] | Potency [8] | Potency [9] | Potency [10] | Potency [11] | Potency [12] | Potency [13] | Potency [14] | Potency [15] | Potency [16]

COC(OC)(C(=O)c1ccccc1)c1ccccc1
inactive: Potency [1] | Potency [2] | Potency [3] | Potency [4] | Potency [5] | Potency [6] | Potency [7] | Potency [8] | Potency [9] | Potency [10] | Potency [11] | Potency [12] | Potency [13] | Potency [14] | Potency [15] | Potency [16]

CC1=CC(=O)CCC1
inactive: Potency [1] | Potency [2] | Potency [3] | Potency [4] | Potency [5] | Potency [6] | Potency [7] | Potency [8] | Potency [9] | Potency [17] | Potency [10] | Potency [11] | Potency [12] | Potency [15] | Potency [16]

NC(=O)Cn1c(=O)cc(CCN2CCN(c3nccc4sccc34)CC2)c2ccc(F)cc21
active: Potency [17] 23.7 µM
inactive: Potency [1] | Potency [2] | Potency [3] | Potency [4] | Potency [6] | Potency [7] | Potency [18] | Potency [10] | Potency [15] | Potency [16]

CCCCCCCCCCl
inactive: Potency [1] | Potency [2] | Potency [3] | Potency [4] | Potency [5] | Potency [6] | Potency [7] | Potency [8] | Potency [9] | Potency [17] | Potency [10] | Potency [11] | Potency [12] | Potency [13] | Potency [16]

O=C(O)c1nc(Cl)c(Cl)c(Cl)c1Cl
inactive: Potency [1] | Potency [2] | Potency [3] | Potency [4] | Potency [5] | Potency [6] | Potency [7] | Potency [9] | Potency [17] | Potency [10] | Potency [13] | Potency [15] | Potency [16]

CCCCCCCCC(=O)OCC(C)OC(=O)CCCCCCCC (stereo not drawn)
inactive: Potency [1] | Potency [2] | Potency [3] | Potency [4] | Potency [5] | Potency [6] | Potency [7] | Potency [8] | Potency [9] | Potency [17] | Potency [10] | Potency [11] | Potency [13] | Potency [16]

CCCCCCC[N+](CC)(CC)CCCCc1ccc(Cl)cc1
inactive: Potency [1] | Potency [2] | Potency [3] | Potency [4] | Potency [5] | Potency [6] | Potency [7] | Potency [8] | Potency [9] | Potency [10] | Potency [13] | Potency [16]

C/C=C1\C(=O)C[C@H]2[C@@H]3CCC4=CC(=O)CC[C@]4(C)[C@H]3CC[C@]12C
inactive: Potency [1] | Potency [2] | Potency [3] | Potency [4] | Potency [5] | Potency [6] | Potency [7] | Potency [9] | Potency [17] | Potency [10] | Potency [13] | Potency [15] | Potency [16]

CCCCCCCCCCCC(=O)OCC(O)CO (stereo not drawn)
inactive: Potency [1] | Potency [2] | Potency [3] | Potency [4] | Potency [5] | Potency [6] | Potency [7] | Potency [8] | Potency [17] | Potency [10] | Potency [12] | Potency [13] | Potency [15] | Potency [16]

Cc1c(N)cccc1N
inactive: Potency [1] | Potency [2] | Potency [3] | Potency [4] | Potency [5] | Potency [7] | Potency [8] | Potency [9] | Potency [17] | Potency [10] | Potency [11] | Potency [15] | Potency [16]

CCCCCCCCCCCCCC[P+](CCCC)(CCCC)CCCC (tested in a mixture with another compound)
inactive: Potency [2] | Potency [3] | Potency [4] | Potency [5] | Potency [9] | Potency [10] | Potency [13] | Potency [14] | Potency [15]
active: Potency [1] 10.9 µM | Potency [7] 16.3 µM | Potency [16] 27.5 µM

CC(C)C1CCC(C(=O)N[C@H](Cc2ccccc2)C(=O)O)CC1 (stereo partly drawn)
inactive: Potency [1] | Potency [2] | Potency [3] | Potency [4] | Potency [5] | Potency [6] | Potency [7] | Potency [11] | Potency [12] | Potency [14] | Potency [15] | Potency [16]

C[C@@H]1C[C@H]2[C@@H]3C[C@H](F)C4=CC(=O)C=C[C@]4(C)[C@@]3(F)[C@@H](O)C[C@]2(C)[C@@]1(O)C(=O)CO
inactive: Potency [1] | Potency [2] | Potency [3] | Potency [4] | Potency [5] | Potency [6] | Potency [7] | Potency [17] | Potency [10] | Potency [11] | Potency [13] | Potency [15] | Potency [16]

Oc1cccc(Nc2ccccc2)c1
inactive: Potency [1] | Potency [2] | Potency [3] | Potency [4] | Potency [5] | Potency [6] | Potency [7] | Potency [9] | Potency [10] | Potency [11] | Potency [12] | Potency [13] | Potency [15] | Potency [16]
